A selection: hits, their analogues and other compounds. The true share with any hit is near 21%.
TDP1 cell noCPT: qHTS for Inhibitors of human tyrosyl-DNA phosphodiesterase 1 (TDP1): qHTS in cells in absence of CPT. 420,000 tested, 15% active. Potency, µM (highest dose often 46.2 µM), for the others: at the top dose activity change, negative = growth inhibition, hits mostly inhibitors. DT40 Tdp1-/- hTDP1 cells, no CPT, ATP luminescence, 48 h; note: potency is the fitted concentration of half-maximal effect; nearly all actives have a fitted effect of over 55% in size
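Cells were dispensed at 400 per well, compounds added by pin tool, plates incubated ≥48 hr at 37 °C, then CellTiter-Glo added for 30 min at room temperature before luminescence reading. Line: DT40 Tdp1-/- complemented with hTDP1; camptothecin omitted.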
TDP1 cell CPT: growth inhibition of DT40 Tdp1-/-;hTDP1 cells with camptothecin (screen for TDP1 inhibitors) | chicken DT40 Tdp1-/-;hTDP1 cells + 20 nM CPT, ATP luminescence, 48 h | Potency, µM (series often up to 46.2 µM), for inactives: at the top dose activity change, negative = growth inhibition, hits mostly inhibitors | 420,000 tested, 12% active; note: potency is the fitted concentration of half-maximal effect; nearly all actives have a fitted effect of over 55% in size
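Chicken DT40 Tdp1-/- cells stably complemented with human TDP1 were seeded at 400 cells/well in medium containing 20 nM camptothecin, exposed to pin-transferred compounds, and grown at 37 °C for at least 48 hr. Viability was read as ATP luminescence.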
Gal4-VP16 FLuc: inhibits Gal4-VP16 luciferase reporter, ROR gamma counter-screen | 310,000 tested, 3.5% active | Potency, µM (highest dose often 53.6 µM), inactives show top-dose activity, negative = inhibition, most hits filed as inhibitors | Drosophila S2 Gal4-VP16 UAS-luciferase, luminescence, 20 h | AID 2546;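 note: Gal4-VP16 expression switched on by copper sulfate through the metallothionein promoter; potency is the fitted concentration of half-maximal effect; nearly all actives have a fitted effect of over 50% in size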
IL1B secr inh: inflammasome signaling inhibition, IL-1 beta readout; THP-1 LPS/ATP IL-1B secretion, AlphaLISA, 16 h; stronger effect = lower value; activity change, % at 57.5 µM; 360,000 tested, 4.7% active; in the data active = activity change below about -50%; inconclusive = mostly about -30% to -49%
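Secreted IL-1B measured by AlphaLISA bead assay after 16 h compound exposure of THP-1 cells; compounds (final up to 57.5 uM) added 1 h before LPS (250 ng/mL) and ATP (1.25 mM) stimulation; lower signal means less secretion.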
RORg inh: ROR gamma (mouse) transcription inhibition | P51450 | Drosophila S2 Gal4-RORgamma UAS-luciferase reporter, 20 h | Potency, µM (titrated, usually from 53.6 µM), inactives show top-dose activity change, negative = inhibition, usual class: inhibitors | 310,000 tested, 5.4% active; note: potency is the fitted concentration of half-maximal effect; nearly all actives have a fitted effect of over 60% in size
Target sequence (P51450 whole entry, looked up, the tested form may be a part): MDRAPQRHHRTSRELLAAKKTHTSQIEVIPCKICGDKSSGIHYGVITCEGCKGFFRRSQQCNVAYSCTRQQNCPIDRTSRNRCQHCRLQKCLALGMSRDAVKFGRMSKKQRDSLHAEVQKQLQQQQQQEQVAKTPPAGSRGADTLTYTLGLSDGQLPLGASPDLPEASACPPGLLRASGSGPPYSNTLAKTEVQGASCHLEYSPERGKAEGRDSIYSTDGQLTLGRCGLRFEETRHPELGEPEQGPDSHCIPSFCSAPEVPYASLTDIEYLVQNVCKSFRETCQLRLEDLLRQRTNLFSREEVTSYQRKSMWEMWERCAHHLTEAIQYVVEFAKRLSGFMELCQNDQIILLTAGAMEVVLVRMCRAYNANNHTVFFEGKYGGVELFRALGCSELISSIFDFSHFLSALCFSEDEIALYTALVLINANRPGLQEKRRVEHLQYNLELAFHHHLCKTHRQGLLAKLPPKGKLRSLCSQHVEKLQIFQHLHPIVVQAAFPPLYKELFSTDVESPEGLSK
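Stable Schneider cell line, Gal4 DNA-binding domain fused to ROR gamma, UAS-luciferase. Cmpd 1 hr RT → CuSO4 700 uM final → 20 hr RT → luciferase reagent 10 min → luminescence.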
ELG1 DNA repair: ELG1-dependent DNA repair inhibition. 330,000 tested, 2.3% active. HEK293T ELG1-luciferase reporter, luminescence, 16 h; DNA damage induced by 5-fluorouridine. AID 504467. Potency, µM (doses to about 46.1 µM), without a hit: top-dose activity change, negative = inhibition, hits mostly inhibitors; note: potency is the fitted concentration of half-maximal effect; nearly all actives have a fitted effect of over 55% in size
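Step one: seed 2,000 cells per well. Step two: pin-transfer compound or DMSO alongside 5-fluorouridine. Step three: incubate 16 hr, 37 °C, 5% CO2. Step four: add ONE-Glo, wait 30 min, read luminescence.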
Starred values were filed as active, the others as inactive; ? = inconclusive; nt = no result shown; [ ] = dose if it differs, or a comment. Unless noted, calls come from the whole dose curve; as a rule, active = well fitted curve in the direction sought with a large enough effect; inconclusive = small, poorly fitted or top-dose-only effect, or another doubt; inactive = no such curve, though single readings can be large; an effect the other way counts as inactive or inconclusive. % is set by controls: 0 for no effect and ±100 for the full control effect.

SMILES	TDP1 cell noCPT	TDP1 cell CPT	Gal4-VP16 FLuc	IL1B secr inh	RORg inh	ELG1 DNA repair
COc1ccc(-c2nc(NC(=O)C3=NN(c4cccc(C)c4)C(=O)CC3)sc2C)cc1	?	23µM*	5%	40	-18%	?
O=C(Nc1cccc(C(F)(F)F)c1)c1cc2c(=O)c3ccccc3oc2nc1C(F)(F)F	29µM*	?	-1%	-1	2%	-18%
Cc1nc2ccccn2c1-c1ccnn1S(=O)(=O)c1ccc(F)cc1	12µM*	21µM*	?	20	0%	18µM*
N#C/C(=C(/O)c1cccs1)c1nc2ccccc2[nH]1	-21%	?	?	58	?	-4%
O=C(NCC1CCN(c2ccc(S(=O)(=O)N3CCOCC3)cc2)CC1)Nc1ccccc1	23µM*	?	-12%	0	13%	15µM*
COC(=O)c1cc(NC(=O)CCc2c(C)nc3nc(C)nn3c2C)cc(C(=O)OC)c1	-30%	1%	nt	nt	nt	nt
COc1ccc(-c2cc3c(=O)n(CC(=O)Nc4ccc(Br)c(C)c4)ccn3n2)cc1OC	-30%	-22%	nt	nt	nt	nt
CC(C)C1C(=O)N(Cc2cn(CCC3OCCO3)nn2)CCS(=O)(=O)N1Cc1ccc(-c2ccc(Cl)c(Cl)c2)cc1 (stereo unspecified)	0.92µM*	2.1µM*	nt	-27	nt	nt
Cc1ccc(OCc2cc(C(=O)N3CCC(c4ccccc4Cl)C3)no2)cc1C (stereo unspecified)	18%	?	?	13	41%	?
CC1(C)CC(=O)C(C(c2ccc(F)cc2)C2C(=O)CC(C)(C)CC2=O)C(=O)C1	4%	0%	-19%	15	-2%	7%
CCC1CCCCN1C(=O)CSc1nc2c([nH]c3ccccc32)c(=O)n1C (stereo unspecified)	21µM*	18µM*	-9%	19	?	23µM*
COc1ccc(N2CCN(C(=O)Cn3ncc4c3-c3cc(C)ccc3OC4)CC2)cc1	-18%	-20%	nt	nt	nt	nt
Cc1ccc(NC(=O)CSCC(=O)N(C)Cc2c(F)cccc2Cl)cc1	26µM*	18µM*	nt	-13	nt	nt
COc1ccc(C2C(=O)c3ccccc3C2=O)cc1	-9%	-13%	-8%	4	35%	?
O=C(c1cc(COc2cccc3cccnc23)on1)N1CCC[C@H]1CO	0%	-3%	nt	-64*	nt	nt
COc1ccc(NC(=O)c2oc3ccccc3c2NC(=O)COc2ccc(F)cc2)c(OC)c1	-16%	?	nt	nt	nt	nt
Cc1cccc(NC(=O)CSc2nc3ccccc3nc2N2CCCCC2)c1	?	29µM*	-6%	-4	?	?
O=C(Nc1nc2c(F)cccc2s1)C1CC1	-12%	-6%	?	22	30%	?
O=C(NC(=S)Nc1ccc(N2CCCCC2)cc1)c1cccs1	?	21µM*	5µM*	?	3.2µM*	?
O=S(=O)(c1ccccc1)N1CCN=C1SCc1ccc(Cl)cc1	18µM*	?	?	8	37%	?
O=C(COC(=O)c1ccc(Cl)c(S(=O)(=O)N2CCCC2)c1)NCc1ccccc1	-29%	?	nt	19	nt	-25%
COc1cc2nc(CN(C)Cc3nc4ccccc4c(=O)[nH]3)[nH]c(=O)c2cc1OC	13µM*	13µM*	3.5µM*	6	1.6µM*	?
CCCS(=O)(=O)N1CCCC(C(=O)NCCCOC)C1 (stereo unspecified)	-1%	1%	nt	nt	nt	nt
CCN(CC)S(=O)(=O)c1ccc(/C(O)=C(\C#N)c2nc3ccccc3n2C)cc1	?	?	5.6µM*	?	2.8µM*	?
CSCCC(/C(O)=C(\C#N)c1nc2ccccc2[nH]1)N1C(=O)c2ccccc2C1=O (stereo unspecified)	?	-27%	18µM*	-12	11µM*	-11%
SMILES	TDP1 cell noCPT	TDP1 cell CPT	Gal4-VP16 FLuc	IL1B secr inh	RORg inh	ELG1 DNA repair
OC1CCN(c2c3c(nc4cc(-c5cccc(F)c5)nn24)CCCC3)CC1	21µM*	16µM*	6%	-100*	0%	?
c1ccc(-c2noc(-c3cccnc3NCc3ccco3)n2)cc1	-12%	?	nt	nt	nt	nt
CC1N(C(=O)N(C)C)CCN1S(=O)(=O)c1ccccc1 (stereo unspecified)	-9%	-5%	-1%	-1	-10%	-5%
CCCC(=O)Nc1ccc2c(c1)nc(CCN1CCN(c3ccccn3)CC1)n2C	-12%	1%	5%	11	26%	2%
C/C(=N\NC(=O)c1ccc(CN2CCc3ccccc3C2)cc1)c1ccccc1O	8.2µM*	12µM*	2.5µM*	163	0.89µM*	3.3µM*
CC(C)(C)n1nnnc1C(c1cccnc1)N1CCN(C(=O)c2ccco2)CC1 (stereo unspecified)	-14%	-16%	-8%	0	2%	20%
CN(C(=O)c1ccc(COc2ccccc2Br)o1)c1ccccc1	-6%	-21%	?	0	?	-6%
Cc1sc2ncnc(SCC(=O)NC3CC3)c2c1C	3%	-9%	5%	0	-13%	8%
O=C(NCC1COc2ccccc2O1)c1ccc(Br)s1 (stereo unspecified)	?	-6%	27%	-72*	13%	?
Cc1nn(Cc2ccc(Cl)cc2)c(C)c1NC(=O)Cn1nc([N+](=O)[O-])c(Cl)c1C	?	-23%	1%	53	20%	-2%
CCC1CN(C(=O)Nc2ccccc2C(F)(F)F)c2ccccc2O1 (stereo unspecified)	2%	6%	nt	nt	nt	nt
Cc1cc(C)nc(SCc2ccc(C(=O)NNC(=O)Nc3cccc(Cl)c3)cc2)n1	13µM*	21µM*	?	-100*	?	-22%
NS(=O)(=O)c1ccc(N2CCN(S(=O)(=O)Cc3ccccc3)CC2)nc1	-11%	-10%	nt	23	nt	-1%
COc1cc(CNc2ccc(N3CCCC3)cc2)cc(Cl)c1OC	2.6µM*	2.3µM*	12%	?	-34%	13%
Cc1cccc(C)c1NC(=O)C(c1cc2ccccc2o1)N1CCC(c2ccccc2)CC1 (stereo unspecified)	15µM*	16µM*	nt	25	nt	nt
O=C(c1ccco1)N1CCC2(CC1)CCN(c1ccc(-c3ccccc3)cc1)CC2	-20%	9%	9%	nt	0%	nt
COCCn1c(SCC(=O)N2CCN(c3ccccc3)CC2)nc2c(c1=O)SC(C)C2 (stereo unspecified)	18µM*	21µM*	1%	6	2%	-5%
COc1cccc(C2=N/C(=C\N(C)C)C(=O)O2)c1	23µM*	?	-11%	-61*	6%	?
